Screen size: about 350,000 compounds; about 7,000 (2%) were called active. The sample holds actives, similar compounds and a random draw of the others, so the mix is not that of the screen. Cut-off read from the data, not from the text of the source: active = activation above about 40%; inconclusive = no clear call, values can overlap the other calls; inactive = below that.
Assay: Bmi1 luciferase reporter increase in mESCs, primary screen, esBAF inhibitor project, mouse ES cells, Bmi1 luciferase knock-in, single point (AID 602393);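 note: 0% = median of the plate's neutral control wells and 100% = double that signal; a rise in the Bmi1 reporter signal indicates esBAF inhibition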
Conditions: 24 h, at 12.5 µM, stronger effect = higher value, 100% = twice the neutral-well signal

Row | SMILES | reporter increase
1 | C[C@@H]1CN([C@@H](C)CO)C(=O)c2cc(NS(=O)(=O)c3ccccc3)ccc2O[C@H]1CN(C)S(=O)(=O)c1ccc(Cl)cc1 | 11.7% (inactive)
2 | COc1ccccc1-c1cn(CC[C@H]2CC[C@H](NC(=O)C3CCOCC3)[C@@H](CO)O2)nn1 | 0.605% (inactive)
3 | CCOc1ccc(Nc2oc(Cc3ccccc3)nc2C#N)cc1 | 52% (active)
4 | COC(=O)c1c(C)[nH]c(C(=O)NCCc2ccc(S(N)(=O)=O)cc2)c1C | -4.52% (inactive)
5 | CO[C@H]1CN(C)C(=O)c2ccc(NS(=O)(=O)c3cn(C)cn3)cc2OC[C@@H](C)N(C)C[C@@H]1C | -7.11% (inactive)
6 | COC(=O)C[C@H]1CC[C@@H](NC(=O)c2ccccc2)[C@@H](CO)O1 | -2.05% (inactive)
7 | CCOC(=O)c1c(C)oc(C)c(C(=O)OCC)c1=O | -9.85% (inactive)
8 | COC(=O)N(C)C[C@H]1OCc2ccccc2-c2ccccc2C(=O)N([C@@H](C)CO)C[C@H]1C | 5.99% (inactive)
9 | O=C(COC(=O)c1ccccc1)c1ccc2c(c1)OCCO2 | 1.23% (inactive)
10 | N/C(=N\OC(=O)c1ccc2c(c1)OCO2)c1ccc(Br)cc1 | 18.6% (inactive)
11 | O=C(NC1=NCCS1)c1ccc(Cl)s1 | 56.6% (active)
12 | CCn1nnc(NC(=O)c2c(OC)cccc2OC)n1 | 1.33% (inactive)
13 | Clc1cccc(Cl)c1Cn1nnc(-c2cccs2)n1 | 69.1% (active)
14 | CN1CCN(CCNC(=O)Nc2ccccc2[N+](=O)[O-])CC1 | -5.22% (inactive)
15 | COc1ccc(CNC(=O)C[C@H]2C[C@H]3c4cc(NS(C)(=O)=O)ccc4O[C@H]3[C@@H](CO)O2)cc1 | -3.21% (inactive)
16 | O=C(OCc1ccc(-c2ccccc2)cc1)c1cccc(O)c1 | 56.3% (active)
17 | C[C@H](CO)N1C[C@H](C)[C@@H](CN(C)C)Oc2cc(C#Cc3ccccc3)ccc2S1(=O)=O | -3.93% (inactive)
18 | C[C@H](NC(=O)C[C@H]1C=C[C@H](NS(=O)(=O)c2cccc(F)c2)[C@@H](CO)O1)c1ccccc1 | -4.57% (inactive)
19 | Cc1noc(C)c1NC(=O)N[C@@H]1C=C[C@@H](CC(=O)Nc2ccccc2)O[C@H]1CO | 1.58% (inactive)
20 | O=C(/C(=C/c1cccc(Cl)c1)c1nc2ccccc2[nH]1)c1ccccc1 | 98.1% (active)

Row | SMILES | reporter increase
21 | COc1ccc(C2=NN(C(=O)CSc3nnnn3C)C(c3ccco3)C2)cc1 (stereo not given) | 18% (inactive)
22 | CCCCSc1nnc(-c2ccc(C)cc2)o1 | 17.9% (inactive)
23 | O=C(Nc1ccccc1)N1CCC(C(=O)N2CCN(Cc3ccccc3)CC2)CC1 | 12% (inactive)
24 | Cc1cccc(S(=O)(=O)N2C[C@@H]3[C@H](c4ccccc42)[C@H](CO)N3CC2CCOCC2)c1 | 3.89% (inactive)
25 | COc1ccccc1OCCCC(=O)Nc1ccc2c(c1)OCCO2 | 4.46% (inactive)
26 | CO[C@H]1CN(C)C(=O)c2cc(NC(C)=O)ccc2OC[C@H](C)N(C(=O)C2CC2)C[C@H]1C | -2.16% (inactive)
27 | CO[C@@H](CN(C)S(=O)(=O)c1cccc(Cl)c1)[C@H](C)CN([C@H](C)CO)S(=O)(=O)c1cccc(Cl)c1 | 6.95% (inactive)
28 | O=C(c1cc(COc2cccc(C(F)(F)F)c2)on1)N1CCSCC1 | -2.92% (inactive)
29 | NS(=O)(=O)c1ccc2nc(NC(=O)C3=COCCO3)sc2c1 | -2.59% (inactive)
30 | CC(OC(=O)/C=C/c1ccccc1)C(=O)Nc1ccc(C(N)=O)cc1 (stereo not given) | -2.08% (inactive)
31 | COc1cccc(NC(=O)N(C)C[C@H]2Oc3ncc(C4=CCCCC4)cc3C(=O)N([C@H](C)CO)C[C@H]2C)c1 | 6.32% (inactive)
32 | C[C@@H]1CN([C@@H](C)CO)S(=O)(=O)c2ccc(/C=C/c3ccccc3)cc2O[C@@H]1CN(C)C(=O)Nc1cc(F)ccc1F | 2% (inactive)
33 | COc1ccc(C(=O)OCC(=O)Nc2cc(C)on2)cc1F | 0.512% (inactive)
34 | COc1ccc(-c2cc(C(=O)NCCCN3CCOCC3)no2)cc1 | -13.5% (inactive)
35 | COCC(=O)Nc1ccc2c(c1)C(=O)N(C)C[C@@H](OC)[C@H](C)CN(C(=O)CC1CC1)[C@H](C)CO2 | 0.458% (inactive)
36 | Cn1c(Nc2cccc(Cl)c2)nc2ccccc21 | 53.4% (active)
37 | C[C@@H]1CN([C@H](C)CO)S(=O)(=O)c2ccc(C3=CCCC3)cc2O[C@H]1CN(C)C(=O)CC1CC1 | -4.31% (inactive)
38 | CO[C@H]1CN(C)C(=O)c2cc(NC(=O)Nc3cccc(F)c3)ccc2OC[C@@H](C)N(C)C[C@@H]1C | 1.05% (inactive)
39 | C[C@@H]1CN([C@H](C)CO)C(=O)c2c(c3ccccc3n2C)-c2ccccc2CO[C@@H]1CN(C)C(=O)Nc1ccccc1 | 2.44% (inactive)
40 | CC(C)n1c(=O)[nH]c2cc(C(=O)Nc3ccccc3)ccc21 | 46.7% (active)

Row | SMILES | reporter increase
41 | Cc1ccccc1OCC(=O)Nc1ccc2c(c1)ncn2C | 68.1% (active)
42 | C[C@@H]1CCCCO[C@@H](CN(C)C(=O)c2ccccc2)[C@@H](C)CN([C@@H](C)CO)C(=O)c2cc(NS(=O)(=O)c3ccccc3)ccc2O1 | 12.6% (inactive)
43 | COCC#Cc1cnc2c(c1)C(=O)N([C@@H](C)CO)C[C@@H](C)[C@H](CN(C)C(=O)c1cnccn1)O2 | 3.45% (inactive)
44 | CCOC(=O)N1CCC(NC(=O)CCc2ccccc2)CC1 | -4.64% (inactive)
45 | O=C(NCc1cn2ccsc2n1)Nc1cccc(Cl)c1 | 28.5% (inactive)
46 | COc1cccc(NC(=O)CSc2nnc(-c3cccnc3)o2)c1 | 13.3% (inactive)
47 | CCC(=O)N1[C@H](C(=O)NCc2ccc(F)cc2)[C@@H](CO)[C@@H]2Cn3c(ccc(C4=CCCCC4)c3=O)[C@@H]21 | -5.62% (inactive)
48 | Cc1ccc(Nc2ncnc3c2cnn3C)c(C)c1 | -6% (inactive)
49 | O=C(N/N=C/c1cccc(Br)c1)c1ccc(N2CCCC2=O)cc1 | 7.79% (inactive)
50 | Cc1nc(-c2ccccc2)sc1-c1nnc(C2CC2)o1 | 76.8% (active)
51 | N#CC(=C1CCCC1)c1nc(-c2ccc(Cl)cc2)cs1 | 58.5% (active)
52 | O=C(NC(Cc1c[nH]c2ccccc12)C(=O)N/N=C/c1ccc(Br)cc1)c1cccs1 (stereo not given) | 4.44% (inactive)
53 | NS(=O)(=O)c1ccc(Nc2nc(-c3ccccc3)cs2)cc1 | 47.4% (active)
54 | COc1ccc(CN(C)C[C@@H]2OCCCC[C@H](C)Oc3ccc(NS(C)(=O)=O)cc3C(=O)N([C@@H](C)CO)C[C@H]2C)cc1 | -1.93% (inactive)
55 | O=C(NCCc1cccc(F)c1)C1CCCN(c2nc3ccccc3s2)C1 (stereo not given) | 3.83% (inactive)
56 | O=C(CNC(=O)c1ccc2ccccc2c1)Nc1ncccc1O | 51.4% (active)
57 | COc1ccc(-c2csc(Nc3cccc(C)n3)n2)cc1OC | 86.6% (active)
58 | O=C(NCC[C@H]1CC[C@H](NS(=O)(=O)c2ccccc2)[C@H](CO)O1)c1cc(Cl)cc(Cl)c1 | 1.99% (inactive)
59 | COc1ccc(NC2=CC(=S)NC(C)(C)C2)cc1 | 1.51% (inactive)
60 | CN1C(=O)c2cc(NC(=O)C3CCCCC3)ccc2OC[C@H]2O[C@@H](CC(=O)NC3CCCC3)CC[C@@H]21 | 0.376% (inactive)

Source: PubChem BioAssay AID602393 (Broad Institute, 2012)
